The values below come from PubChem BioAssay AID2284363 (EPA ToxCast).

Activity calls are given as the source filed them. The calls were made as follows: active = hit-call score of the fitted dose curve at least 0.9, where 1 is the maximum; inactive = score below 0.9.

The target of this assay is Nuclear factor erythroid 2-related factor 2 (Homo sapiens) (UniProt Q16236). Briefly: ERF_US_NR_hNFE2L2: Eurofins (ERF) Cell Based Nuclear Translocation LeadHunter Assay for human Transcription Factor Keap1-Nrf2 Agonism. How it is done:
ERF_US_NR_hNFE2L2 is a cell-based, single-readout assay that uses extracted gene-proteins in a cell-line assay. Measurements were taken 6 hours after chemical dosing in a 384-well plate. See Keap1-Nrf2 Human Transcription Factor Cell Based Agonist Nuclear Translocation Assay, DiscoverX.ERF_US_NR_hNFE2L2 is an assay component calculated from the ERF_US_NR_hNFE2L2 assay. It is designed to measure protein fragment complementation using a type of binding reporter as detected by chemiluminescence with fluorimetry technology.Data from the assay component ERF_US_NR_hNFE2L2 was analyzed at the assay endpoint, ERF_US_NR_hNFE2L2, in the positive analysis fitting direction relative to DMSO as the negative control and baseline of activity. Using a type of binding reporter, gain-of-signal activity can be used to understand changes in binding as they relate to gene NFE2L2. To generalize the intended target to other relatable targets, this assay endpoint is annotated to the dna binding intended target family, where the subfamily is basic leucine zipper.
Cells were seeded in a total volume of 20 uL into white walled, 384-well microplates and incubated at 37C overnight prior to testing.For agonist determination, cells were incubated with sample to induce response. […] The results are expressed as a percent efficacy relative to the maximum response of the control ligand.

Nuclear factor erythroid 2-related factor 2 (Homo sapiens), sequence (Q16236 whole entry, looked up, the tested form may be a part): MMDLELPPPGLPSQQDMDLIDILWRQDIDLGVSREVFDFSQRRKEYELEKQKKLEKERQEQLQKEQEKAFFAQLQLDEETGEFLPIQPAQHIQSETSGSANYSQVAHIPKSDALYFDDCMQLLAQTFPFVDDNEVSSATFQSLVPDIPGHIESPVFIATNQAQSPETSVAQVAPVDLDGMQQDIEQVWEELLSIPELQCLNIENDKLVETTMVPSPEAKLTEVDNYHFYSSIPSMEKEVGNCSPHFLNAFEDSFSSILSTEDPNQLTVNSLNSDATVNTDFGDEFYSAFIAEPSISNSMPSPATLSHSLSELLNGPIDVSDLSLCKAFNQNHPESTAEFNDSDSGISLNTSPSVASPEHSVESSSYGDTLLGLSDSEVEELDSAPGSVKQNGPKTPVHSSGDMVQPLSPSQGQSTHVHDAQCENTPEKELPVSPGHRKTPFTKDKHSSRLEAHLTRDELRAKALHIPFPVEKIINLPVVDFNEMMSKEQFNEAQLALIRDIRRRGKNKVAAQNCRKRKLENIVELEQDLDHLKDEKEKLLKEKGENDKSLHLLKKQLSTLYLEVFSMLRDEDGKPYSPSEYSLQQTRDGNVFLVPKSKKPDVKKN

The term AC50 denotes the concentration giving half of the maximal activity seen. With `CC(C)(C)c1cc(O)ccc1O`, the AC50 was 12.2 µM (active).
Turning to `CCNS(=O)(=O)C(F)(F)C(F)(F)C(F)(F)C(F)(F)C(F)(F)C(F)(F)C(F)(F)C(F)(F)F`, the call was inactive.
